The results in this text go back to the supplement of paper PMC10646978.

± gives the standard deviation.

In this assay the test system is RAW-Dual (murine macrophage reporter line). The assay can be described thus: NF-kB reporter (SEAP) activity fold change vs agonist alone; higher = enhanced NF-kB activity. The note with it: modulator concentration 10 µM; agonist: MPLA […]. The method, boiled down:
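Compound reached 10 μM final in each well by pin transfer, onto RAW-Dual murine macrophage reporter cells seeded at 50 000 per well in 384-well plates. After 1 hour at 37 °C, the cells were stimulated overnight with a PRR agonist. SEAP in the supernatant was read with QUANTI-Blue at 620 nm absorbance for NF-κB, and Lucia luciferase was read with QUANTI-Luc luminescence for IRF. Each signal was turned into fold change against the mean agonist-only control on the same plate, and two replicate plates were averaged with propagated errors.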
For the molecule `CCCOc1ccc(C=CC(=O)Nc2ccc(S(=O)(=O)Nc3ncccn3)cc2)cc1OC`, the NF-kB reporter was found to be 0.963 ± 0.092.
As for `CN(C)C1C(O)=C(C(N)=O)C(=O)C2(O)C(O)=C3C(=O)c4c(O)cccc4C(C)(O)C3CC12.Cl` (centres undefined), the figure is 1.01 ± 0.021.
As for `O=c1oc2cc(O)ccc2c2ccccc12`, the figure is 1.06 ± 0.038; as for `CC(C)Oc1cccc(C(=O)NC(=S)N2CCN(c3ccc([N+](=O)[O-])cc3)CC2)c1`, 1.09 ± 0.1.
For the molecule `O=c1[nH]nc(Br)c(=O)[nH]1`, the NF-kB reporter is 0.969 ± 0.04.
Consider `NC(CO)(CO)CO.O=C(c1ccccc1)c1ccc2n1CCC2C(=O)O` (centres undefined), for which the NF-kB reporter is 0.977 ± 0.14.
Then `O=C(NCCN1CCN(c2ccc(F)cc2)CC1)c1ccno1`, with 0.991 ± 0.026.
Then `N[C@H](Cc1ccccc1)C(=O)O`, with 0.958 ± 0.025.
Then `O=c1[nH]c(NN=Cc2c3ccccc3cc3ccccc23)nc2ccccc12`, with 0.971 ± 0.066; and `Clc1ccc(Nc2nc3nonc3nc2NC2C3CC4CC(C3)CC2C4)cc1` (centres undefined), with 1.2 ± 0.096; and `CCN(CC)CCOC(=O)C(c1ccccc1)C1CCCCC1.Cl` (centres undefined), with 0.878 ± 0.082.
As to `CCOC(C#CCN(CC)CC)(c1ccccc1)c1ccccc1.Cl`, the NF-kB reporter was 0.424 ± 0.031.
Then `CCC(=O)c1c(O)cc(O)cc1O`, with 1.04 ± 0.055.
Then `C[C@@H]1CCN(C(=O)CC#N)C[C@@H]1N(C)c1ncnc2[nH]ccc12.O=C(O)CC(O)(CC(=O)O)C(=O)O`, with 0.885 ± 0.06.
Then `Nc1ccc(O)c(C(=O)O)c1`, with 1.04 ± 0.022; and `COc1cc(C2CC3CC2C(C)C3(C)C)ccc1O` (centres undefined), with 0.773 ± 0.078; and `CCOc1ccc2nc(SC(c3ccccc3)c3ccccc3)sc2c1`, with 0.974 ± 0.14.
Consider `COc1c(C)cnc(Cn2cccc(-c3nc(C)no3)c2=O)c1C`, for which the NF-kB reporter is 0.967 ± 0.061.
As for `COc1ccc(C=C(NC(=O)c2ccccc2)C(=O)NCCC(=O)OCc2ccccc2)cc1`, the figure is 0.875 ± 0.073.
